Data taken from the supplement of paper PMC3334620.
In all, about 33,000 sequences were measured (“E-score (-0.5 to 0.5)”: median about -0.056, highest 2% from about 0.38 on). Shown is part of a subset that was picked to be rich in the highest values.

target: Stb4 (UniProt P50104); assay: PBM E-score (8-mer binding enrichment) (E-score (-0.5 to 0.5)); higher = stronger / more preferred TF binding; details: protein concentration: 200 nM; construct: GST-DNA-binding domain
In short: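 GST-tagged yeast TFs (full-length or DNA-binding domain) were made by PURExpress in vitro transcription/translation and applied at about 100-200 nM to universal all-10-mer Agilent arrays. The arrays were made double-stranded by primer extension, on fresh or once-stripped slides. Bound protein was detected with fluorescent anti-GST, and scans were normalised with masliner. Each ungapped eight-base word, pooled with its reverse complement, received an E-score (modified Wilcoxon-Mann-Whitney statistic) from the Universal PBM Analysis Suite.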

Sequence of UniProt P50104 (P50104 whole entry, the tested form may be a part): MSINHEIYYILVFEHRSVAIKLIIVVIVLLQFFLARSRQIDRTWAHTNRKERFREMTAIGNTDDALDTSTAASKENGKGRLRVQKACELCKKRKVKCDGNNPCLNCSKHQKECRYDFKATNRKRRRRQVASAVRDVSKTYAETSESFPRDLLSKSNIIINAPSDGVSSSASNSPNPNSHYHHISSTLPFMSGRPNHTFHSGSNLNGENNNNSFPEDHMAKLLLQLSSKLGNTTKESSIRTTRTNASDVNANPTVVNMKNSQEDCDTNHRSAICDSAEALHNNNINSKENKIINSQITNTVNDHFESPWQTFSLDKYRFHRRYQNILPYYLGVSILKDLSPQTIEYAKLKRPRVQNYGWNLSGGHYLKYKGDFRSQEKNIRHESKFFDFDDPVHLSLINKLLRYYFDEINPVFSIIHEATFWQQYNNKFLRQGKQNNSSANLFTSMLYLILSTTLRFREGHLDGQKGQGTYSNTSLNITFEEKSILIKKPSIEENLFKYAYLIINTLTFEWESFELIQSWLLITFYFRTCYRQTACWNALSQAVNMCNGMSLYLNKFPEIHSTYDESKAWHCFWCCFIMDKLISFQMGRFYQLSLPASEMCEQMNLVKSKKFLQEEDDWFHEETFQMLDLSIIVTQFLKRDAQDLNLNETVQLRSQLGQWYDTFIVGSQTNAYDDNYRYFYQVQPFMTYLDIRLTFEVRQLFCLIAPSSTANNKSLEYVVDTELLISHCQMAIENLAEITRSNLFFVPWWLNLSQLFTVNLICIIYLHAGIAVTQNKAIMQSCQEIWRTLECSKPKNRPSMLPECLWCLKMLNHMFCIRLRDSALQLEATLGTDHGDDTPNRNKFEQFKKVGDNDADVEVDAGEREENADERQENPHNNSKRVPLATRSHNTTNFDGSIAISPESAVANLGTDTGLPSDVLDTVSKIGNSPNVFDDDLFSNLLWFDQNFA

Sequence	PBM E-score
AGTTAGGA	-0.167
AGTCGGAT	0.429
CTCGGACA	0.366
TCTAGCAA	-0.0809
GTTGGAAA	0.0285
GATGTGGC	-0.0114
CCGATATC	0.297
AGGTCGGA	0.345
ATGCAGAG	-0.146
CTAATCGA	-0.105
ATCGGAAG	0.433
GACAGATC	0.0617
TATCGGAA	0.431
CCCGAGGA	0.388
ATTTCGGA	0.454
CCTCGAAA	-0.27
ACGCCATA	-0.131
GGGGATAA	0.00287
TCATCCAA	-0.191
AACTTCGT	-0.177
TCTGACCA	-0.24
CACGTGTA	-0.0718

Sequence	PBM E-score
CCCGAACA	0.393
AGGCTCGG	0.432
CACTGGCA	-0.23
AAGCAAAC	-0.0582
CTCTCGGC	0.397
CCTCCCGA	0.387
CACCCCAC	0.0245
GGAGCCGA	0.379
AATTCCGA	0.46
AGGATCCT	-0.218
GGCCGAAC	0.313
GGGAGACA	0.146
GTTCCGAA	0.479
GACCGGAA	0.316
CGACTAGA	-0.0326
AGATCGGA	0.438
AAATCTCA	-0.0445
AAGAAATA	-0.0625
CTCGCCGC	0.0149
ATCCGGCC	0.394
GTCCGAAA	0.337
AAAGCGTC	-0.194

Sequence	PBM E-score
GTCATTTA	-0.171
TATGAAGA	-0.0238
AGGATAGA	-0.107
AGCTCGTG	0.0631
AGGATCCC	0.0362
GTGATCTA	-0.0262
AATGTGGA	-0.0863
GCAAGTAA	-0.0627
ACGAAATA	-0.111
CCTCGCGC	-0.0639
CATCGGCG	0.165
AAATTCCC	0.167
AGCCGAGC	0.448
CCGGCCGA	0.356
CAATCCGC	0.191
GGTAGACC	0.143
AACTGTCC	0.0472
TCCGCCAA	0.233
AGTCCCGG	0.304
CACCCGGC	0.277
AGGCTCCC	-0.0221
CGAGTAAC	0.166

Sequence	PBM E-score
CCGAGGCC	0.436
CCCTTGAG	-0.134
AACAGTAG	-0.0759
TACGGAAA	0.322
CCTCGAAC	-0.249
CGGATACC	0.41
AGGTTCGC	0.0812
ATTCCGCA	0.169
TCCGAACA	0.447
GTCGAATA	-0.181
CAGGAATC	-0.0371
GCCGGACA	0.154
CCGGCCCG	0.392
CATTCAAA	0.048
ATCCTCTG	-0.208
CATCCCGG	0.342
GCCGAAAC	0.397
TGGATCAA	-0.243
TATTTTGA	-0.151
ACATTGCT	-0.233
ACCCGAAC	0.463
CACCGCAA	0.0924

Sequence	PBM E-score
CGTTTATA	-0.0024
AGCCCGTC	-0.0989
CGGAAAAC	0.37
CCCGGATA	0.429
AGTGCCGA	0.423
GGCGGAAA	0.277
GGACATAC	0.0378
AGTTCTCG	0.0181
AGTTCCGC	0.324
CCGAGTAG	0.391
CTTCCCGA	0.438
ACGGCTAA	0.264
AATGCAGC	-0.19
CCAGGTCG	-0.247
GGCGGATA	0.374
GCGAAAAC	-0.154
AATCGGGT	0.325
CAAAATCA	-0.00631
CAAAATAC	-0.00837
ACGGATCG	0.315
CGGCGATA	0.277
